In PubChem BioAssay (EPA / NIEHS):
Some structures have more than one record in an assay (separate samples or runs), and their calls can disagree. The source made the active and inactive calls. How the source made its calls: active means hit-call score of the fitted dose curve at least 0.9, where 1 is the maximum; inactive means score below 0.9.

Assays:
[1] = read-out: Interleukin-8 (IL8), CXCL8 (gene 3576); assay: BSK_MyoF_IL8: BioMAP Diversity Plus: MyoF Assay for Interleukin-8 (IL8) Biomarker Activity (AID 2284261); conditions: primary human lung fibroblasts
Summary of the method: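 Human lung fibroblast (MyoF system) cultures dosed for 24 h, then IL-8 measured by ELISA. Response taken relative to DMSO; parallel SRB total-protein staining for cytotoxicity.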

[2] = read-out: CD90, THY1 (gene 7070); assay: BSK_BF4T_CD90: BioMAP Diversity Plus: BF4T Assay for CD90 Biomarker Activity (AID 2284262); conditions: primary human bronchial epithelial cells with fibroblasts
Summary of the method: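 CD90 levels by ELISA after 24 h treatment of human bronchial epithelial cell/dermal fibroblast cultures, analysed versus DMSO. Overt cytotoxicity checked in parallel cultures by sulforhodamine B staining.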

[3] = read-out: Interleukin-8 (IL8), CXCL8 (gene 3576); assay: BSK_BF4T_IL8: BioMAP Diversity Plus: BF4T Assay for Interleukin-8 (IL8) Biomarker Activity (AID 2284263); conditions: primary human bronchial epithelial cells with fibroblasts
Summary of the method: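 Human bronchial epithelial cells with dermal fibroblasts co-culture; IL-8 measured by ELISA 24 hours after dosing, fitted vs DMSO. Cytotoxicity tracked in parallel cultures by SRB total-protein staining.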

[4] = read-out: Interleukin-1 alpha (IL1a), IL1A (gene 3552); assay: BSK_BF4T_IL1a: BioMAP Diversity Plus: BF4T Assay for Interleukin-1 alpha (IL1a) Biomarker Activity (AID 2284264); conditions: primary human bronchial epithelial cells with fibroblasts
Summary of the method: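 ELISA read-out of IL-1α from bronchial epithelial cell/dermal fibroblast co-cultures 24 h after compound addition. Increases scored against DMSO negative control. Cytotoxicity monitored by sulforhodamine B staining of parallel cultures.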

[5] = read-out: Decorin, DCN (gene 1634); assay: BSK_MyoF_Decorin: BioMAP Diversity Plus: MyoF Assay for Decorin Biomarker Activity (AID 2284265); conditions: primary human lung fibroblasts
Summary of the method: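 Human lung fibroblast cultures were dosed for 24 h, and decorin was then measured by ELISA. Parallel cultures were stained with sulforhodamine B for total protein as a cytotoxicity check. Gain of signal was fitted relative to DMSO.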

[6] = BSK_MyoF_SRB: Viability Assessment in the BioMAP Diversity Plus: MyoF Assay (AID 2284267); conditions: primary human lung fibroblasts;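 further: total protein by SRB absorbance in parallel cultures as cytotoxicity measure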
Summary of the method: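 Cytotoxicity read-out: after 10% TCA fixation, parallel human lung fibroblast cultures were stained with 0.1% SRB at 24 h post-dosing and read at 560 nm; DMSO served as baseline.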

[7] = read-out: Matrix Metallopeptidase 1 (MMP1), MMP1 (gene 4312); assay: BSK_MyoF_MMP1: BioMAP Diversity Plus: MyoF Assay for Matrix Metallopeptidase 1 (MMP1) Biomarker Activity (AID 2284268); conditions: primary human lung fibroblasts
Summary of the method: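 Human lung fibroblast primary cells; MMP1 measured by ELISA 24 h after dosing, fitted in the positive direction relative to DMSO. Parallel SRB staining (0.1%, after 10% TCA fixation, 560 nm) assesses overt cytotoxicity.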

[8] = read-out: TIMP metallopeptidase inhibitor 1 (TIMP1), TIMP1 (gene 7076); assay: BSK_MyoF_TIMP1: BioMAP Diversity Plus: MyoF Assay for TIMP metallopeptidase inhibitor 1 (TIMP1) Biomarker Activity (AID 2284269); conditions: primary human lung fibroblasts
Summary of the method: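 ELISA read-out of TIMP-1 from primary human lung fibroblast cultures 24 h after compound dosing; gain of signal relative to DMSO vehicle baseline defines activity.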

[9] = read-out: Matrix Metallopeptidase 1 (MMP1), MMP1 (gene 4312); assay: BSK_BF4T_MMP1: BioMAP Diversity Plus: BF4T Assay for Matrix Metallopeptidase 1 (MMP1) Biomarker Activity (AID 2284270); conditions: primary human bronchial epithelial cells with fibroblasts
Summary of the method: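 MMP-1 quantified by ELISA in primary human bronchial epithelial/dermal fibroblast co-cultures, 24 hours post-dosing, with DMSO as baseline; parallel sulforhodamine B staining (560 nm) tracks overt cytotoxicity.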

[10] = read-out: Matrix Metallopeptidase 3 (MMP3), MMP3 (gene 4314); assay: BSK_BF4T_MMP3: BioMAP Diversity Plus: BF4T Assay for Matrix Metallopeptidase 3 (MMP3) Biomarker Activity (AID 2284271); conditions: primary human bronchial epithelial cells with fibroblasts
Summary of the method: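 MMP-3 level read by ELISA after 24 h chemical exposure of bronchial epithelial cell/dermal fibroblast co-cultures, fitted upward relative to DMSO. Parallel cultures stained with 0.1% SRB after TCA fixation gauge overt cytotoxicity.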

[11] = read-out: Tissue plasminogen activator (tPA), PLAT (gene 5327); assay: BSK_BF4T_tPA: BioMAP Diversity Plus: BF4T Assay for Tissue plasminogen activator (tPA) Biomarker Activity (AID 2284272); conditions: primary human bronchial epithelial cells with fibroblasts
Summary of the method: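 tPA level quantified by ELISA at 24 h post-treatment in bronchial epithelial/dermal fibroblast co-cultures, gain of signal scored against DMSO baseline. Parallel cultures stained with 0.1% SRB (560 nm) to flag overt cytotoxicity.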

[12] = BSK_BF4T_SRB: Viability Assessment in the BioMAP Diversity Plus: BF4T Assay (AID 2284274); conditions: primary human bronchial epithelial cells with fibroblasts
Summary of the method: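 Cytotoxicity measured as total protein: cells fixed with 10% TCA, stained with 0.1% SRB, read at 560 nm. Bronchial epithelial/dermal fibroblast co-culture, 24 h after dosing, with positive-direction fitting relative to DMSO.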

[13] = read-out: urokinase Plasminogen Activator (uPA), PLAU (gene 5328); assay: BSK_BF4T_uPA: BioMAP Diversity Plus: BF4T Assay for urokinase Plasminogen Activator (uPA) Biomarker Activity (AID 2284275); conditions: primary human bronchial epithelial cells with fibroblasts
Summary of the method: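 uPA levels measured by ELISA at 24 hours in BF4T cultures (bronchial epithelial cells plus dermal fibroblasts) and compared with DMSO; cytotoxicity tracked in parallel cultures by sulforhodamine B staining.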

[14] = read-out: Matrix Metallopeptidase 9 (MMP9), MMP9 (gene 4318); assay: BSK_BF4T_MMP9: BioMAP Diversity Plus: BF4T Assay for Matrix Metallopeptidase 9 (MMP9) Biomarker Activity (AID 2284276); conditions: primary human bronchial epithelial cells with fibroblasts
Summary of the method: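 MMP-9 levels were measured by ELISA after 24 h exposure of bronchial epithelial cell/dermal fibroblast co-cultures, with DMSO as baseline. Parallel cultures were stained with 0.1% SRB after TCA fixation, read at 560 nm, to flag overt cytotoxicity.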

[15] = read-out: Interleukin-8 (IL8), CXCL8 (gene 3576); assay: BSK_IMphg_IL8: BioMAP Diversity Plus: IMphg Assay for Interleukin-8 (IL8) Biomarker Activity (AID 2284277); conditions: primary human endothelial cells with macrophages
Summary of the method: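 IL-8 levels were measured by ELISA 24 h after dosing in primary human venular endothelial cell–macrophage cultures, referenced to DMSO; parallel SRB staining monitored overt cytotoxicity.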

[16] = read-out: Intercellular Adhesion Molecule 1 (ICAM1), ICAM1 (gene 3383); assay: BSK_BE3C_ICAM1: BioMAP Diversity Plus: BE3C Assay for Intercellular Adhesion Molecule 1 (ICAM1) Biomarker Activity (AID 2284278); conditions: primary human bronchial epithelial cells;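 further: cell-surface ICAM-1 protein level quantified by ELISA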
Summary of the method: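 ICAM-1 quantified by ELISA and fitted against DMSO baseline, 24 h post-dosing in BE3C cultures of primary human lung bronchial epithelial cells. Cytotoxicity checked in parallel cultures by total protein SRB staining.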

[17] = read-out: Interferon-inducible T-cell alpha chemoattractant (ITAC), CXCL11 (gene 6373); assay: BSK_BE3C_ITAC: BioMAP Diversity Plus: BE3C Assay for Interferon-inducible T-cell alpha chemoattractant (ITAC) Biomarker Activity (AID 2284279); conditions: primary human bronchial epithelial cells
Summary of the method: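 ELISA read-out of I-TAC after 24 h chemical dosing of human lung primary bronchial epithelial cells; gain-of-signal fit vs DMSO baseline. Parallel SRB total-protein staining (0.1% SRB, 10% TCA fixation, 560 nm) assessed cytotoxicity.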

[18] = read-out: Interleukin-8 (IL8), CXCL8 (gene 3576); assay: BSK_BE3C_IL8: BioMAP Diversity Plus: BE3C Assay for Interleukin-8 (IL8) Biomarker Activity (AID 2284280); conditions: primary human bronchial epithelial cells
Summary of the method: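 Primary human bronchial epithelial cells (BE3C system) were exposed to test chemical for 24 h, and IL-8 levels were then measured by ELISA. Activity was fitted in the positive (gain-of-signal) direction against a DMSO negative-control baseline.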

Measured: AC50

C=CC(F)(F)C(F)(F)C(F)(F)C(F)(F)C(F)(F)C(F)(F)C(F)(F)C(F)(F)C=C
inactive: all assays above

Nc1ccc([N+](=O)[O-])cc1O
inactive: [1] | [5] | [6] | [7] | [8]

O=C(O)C(F)(OC(F)(F)C(F)(OC(F)(F)C(F)(F)C(F)(F)F)C(F)(F)F)C(F)(F)F (stereo not drawn)
active: [18] 0.025 µM
inactive: [1] | [2] | [3] | [4] | [5] | [6] | [7] | [8] | [9] | [10] | [11] | [12] | [13] | [14] | [15] | [16] | [17] | [18]

CC(=O)Nc1ccc(N=Nc2cc(C)ccc2O)cc1
active: [7] 31 µM
inactive: [1] | [5] | [6] | [8]

CCCCCCCOC(=O)c1ccccc1C(=O)OCCCCCCC
inactive: [1] | [5] | [6] | [7] | [8]

O=S(=O)(OCC(F)F)C(F)(F)F
inactive: all assays above

FC(F)(F)C(F)(F)C(F)(F)C(F)(F)C(F)(F)C(F)(F)C(F)(F)Br
inactive: all assays above
